# Assay results: PubChem BioAssay (Tox21)
# Values joined by “and” are separate entries in the source; they are usually repeats but may differ in a detail not shown here. Identical values can stand only once. Results filed as inconclusive are left out. Entries that show only a call come without a potency. Active and inactive are the calls of the source. Unless noted, the call rests on the fitted dose curve; in most records, active means well fitted curve in the direction sought with a large enough effect in the repeat runs; inconclusive means weak or mixed curves; inactive means no such curve, though single readings can be large; an effect the other way counts as inactive or inconclusive.
# Experiments:
# [1] = A CellTox Green Cytotoxicity Assay to monitor cytotoxicity in HEK293 cells - 32 hour (AID 1224881); further: nearly all actives have a fitted effect of over 40% in size; further: potency means the concentration at half of the fitted maximal effect
# In short: (§1)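 Homogeneous no-lysis format: HEK293 cell suspension mixed with CellTox Green reagent, seeded, incubated 5 h at 37 C/5% CO2, then dosed by pintool with compound in DMSO.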
# [2] = A CellTox Green Cytotoxicity Assay to monitor cytotoxicity in HepG2 cells - 32 hour (AID 1224883); further: nearly all actives have a fitted effect of over 50% in size; further: potency means the concentration at half of the fitted maximal effect
# In short: (§2)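 Fluorescent DNA-binding dye, 600 HepG2 cells/well, 5 h preincubation then compound in DMSO; same plates read at 0–40 h, 37 C.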
# [3] = A CellTox Green Cytotoxicity Assay to monitor cytotoxicity in HEK293 cells - 8 hour (AID 1224884); further: nearly all actives have a fitted effect of over 35% in size; further: potency means the concentration at half of the fitted maximal effect
# In short: as §1
# [4] = qHTS RealTime-Glo MT Cell Viability Assay in HEK293 cells - 24 hour (AID 1224886); further: nearly all actives have a fitted effect of over 50% in size; further: potency means the concentration at half of the fitted maximal effect
# In short: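 Assay medium contained NanoLuc luciferase plus cell-permeant prosubstrate, added with HEK293 cells at 600 cells/well. After 5 h at 37 C/5% CO2 compounds were added; plates stayed at 37 C for 40 h with serial luminescence reads.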
# [5] = qHTS RealTime-Glo MT Cell Viability Assay in HepG2 cells - 0 hour (AID 1224889); further: nearly all actives have a fitted effect of over 50% in size
# In short: (§3)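 qHTS, HepG2, 600 cells/well, RealTime-Glo (NanoLuc + prosubstrate) added with cells; 5 h preincubation; DMSO compound addition; 37 C; luminescence at 0/8/16/24/32/40 h.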
# [6] = qHTS assay to identify small molecule antagonists of the estrogen receptor alpha (ER-alpha) signaling pathway using the BG1 cell line in the presence of 0.1 nM 17-beta-estradiol - cell viability counter screen (AID 1259241); further: nearly all actives have a fitted effect of over 40% in size; further: potency means the concentration at half of the fitted maximal effect
# In short: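 CellTiter-Fluor read (30 min, 37C) on ER-alpha/ERE-luc VM7Luc4E2 cells; 22 hr compound treatment; agonist 0.1 nM E2 final; same-well multiplex.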
# [7] = qHTS assay to identify small molecule antagonists of the androgen receptor (AR) signaling pathway using the MDA cell line in the presence of 0.5 nM R1881 - cell viability counter screen (AID 1259242); further: nearly all actives have a fitted effect of over 45% in size; further: potency means the concentration at half of the fitted maximal effect
# In short: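 Human breast carcinoma MDA-kb2 cells, cultured without CO2, receive compounds alongside 0.5 nM (final) R1881 agonist. After 16 hr at 37C, viability is taken as live-cell protease signal.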
# [8] = biological target: Estrogen receptor (Homo sapiens) (UniProt P03372); experiment: qHTS assay to identify small molecule antagonists of the estrogen receptor alpha (ER-alpha) signaling pathway using the BG1 cell line in the presence of 0.1 nM 17-beta-estradiol (AID 1259244); further: nearly all actives have a fitted effect of over 50% in size; further: potency means the concentration at half of the fitted maximal effect
# In short: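 Seeding of stripped-serum-adapted VM7Luc4E2 cells, 24 h attachment, compound transfer, then 0.1 nM final 17beta-estradiol; after 22 h incubation, ONE-Glo reagent and luminescence reading.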
# [9] = qHTS assay to identify small molecule HDAC inhibitors (AID 1259364); further: potency means the concentration at half of the fitted maximal effect;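 further: wild-type HCT-116 cells with endogenous class I/II HDAC activity; nearly all actives have a fitted effect of over 45% in size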
# In short: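 After a 2 hr compound incubation (37C, 5% CO2), HCT-116 cells seeded at 1,500/well the day before received HDAC-Glo reagent; signal read as luminescence after 30 min at room temperature.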
# [10] = qHTS assay to identify small molecule HDAC inhibitors - cell viability counter screen (AID 1259365)
# In short: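 To flag cytotoxic hits, 1,500 wild-type HCT-116 cells per well, plated the day before, receive test compounds for 2hr at 37 C before CellTiter-Glo reagent and a luminescence read.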
# [11] = qHTS assay to identify small molecule antagonists of the sonic hedgehog signaling (Shh) pathway - cell viability counter screen (AID 1259367); further: nearly all actives have a fitted effect of over 55% in size; further: potency means the concentration at half of the fitted maximal effect
# In short: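 CellTiter-Fluor signal in conditioned medium-stimulated 3T3 Gli1-Luc cells, 23 hr compound exposure, 37C.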
# [12] = qHTS assay to identify small molecule agonists of the sonic hedgehog signaling (Shh) pathway (AID 1259368; calls by dose curve;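 further: NIH/3T3-derived 3T3Gli1-Luc cells carrying a stable Gli1-driven firefly luciferase reporter; series mostly up to about 92 µM; nearly all actives have a fitted effect of over 15% in size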)
# In short: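 Stable NIH/3T3 Gli1-Luc reporter clone; 24 hr cpd exposure after a 4 hr settling period; luminescence endpoint.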
# [13] = qHTS RealTime-Glo MT Cell Viability Assay in HepG2 cells - 16 hour (AID 1224885); further: nearly all actives have a fitted effect of over 50% in size; further: potency means the concentration at half of the fitted maximal effect
# In short: as §3
# [14] = qHTS RealTime-Glo MT Cell Viability Assay in HEK293 cells - 8 hour (AID 1224887); further: nearly all actives have a fitted effect of over 50% in size; further: potency means the concentration at half of the fitted maximal effect
# In short: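 Measured as luminescence from the same continuously cultured HEK293 wells at successive time points (0, 8, 16, 24, 32, 40 h) after compound addition. Reagent present from seeding; dosing at 5 h; incubation 37 C.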
# [15] = A CellTox Green Cytotoxicity Assay to monitor cytotoxicity in HEK293 cells - 16 hour (AID 1224888); further: nearly all actives have a fitted effect of over 35% in size; further: potency means the concentration at half of the fitted maximal effect
# In short: as §1
# [16] = A CellTox Green Cytotoxicity Assay to monitor cytotoxicity in HepG2 cells - 8 hour (AID 1224890); further: nearly all actives have a fitted effect of over 45% in size; further: potency means the concentration at half of the fitted maximal effect
# In short: as §2
# [17] = qHTS assay to identify small molecule agonists of the sonic hedgehog signaling (Shh) pathway - cell viability counter screen (AID 1259366); further: nearly all actives have a fitted effect of over 50% in size; further: potency means the concentration at half of the fitted maximal effect
# In short: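 Fluorescence from CellTiter-Fluor reports live cells in this counter screen. NIH/3T3-derived Gli1-Luc reporter cells receive test compounds for 24hr at 37C; reagent goes in at 23hr.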
# [18] = qHTS assay to identify small molecule phospholipidosis (PLD) inducers (AID 1259344; active means well fitted curve in the direction sought with a large enough effect; an effect the other way counts as inactive or inconclusive)
# In short: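 Accumulated phospholipid, stained red by LipidTOX during 24 h compound treatment of HepG2 cells at 37 C, is quantified from images as pit number and intensity, normalised per cell using Hoechst-stained nuclei.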
# [19] = biological target: Androgen receptor (Homo sapiens) (UniProt P10275); experiment: qHTS assay to identify small molecule antagonists of the androgen receptor (AR) signaling pathway using the MDA cell line in the presence of 0.5 nM R1881 (AID 1259243); further: nearly all actives have a fitted effect of over 50% in size; further: potency means the concentration at half of the fitted maximal effect
# In short: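 Cells: MDA-kb2 (MMTV-luc). Stimulus: 0.5 nM R1881. Time: 16 hr, 37C, no CO2. Detection: ONE-Glo luminescence after 30 min at RT.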
# Estrogen receptor (Homo sapiens), sequence (P03372 whole entry, looked up): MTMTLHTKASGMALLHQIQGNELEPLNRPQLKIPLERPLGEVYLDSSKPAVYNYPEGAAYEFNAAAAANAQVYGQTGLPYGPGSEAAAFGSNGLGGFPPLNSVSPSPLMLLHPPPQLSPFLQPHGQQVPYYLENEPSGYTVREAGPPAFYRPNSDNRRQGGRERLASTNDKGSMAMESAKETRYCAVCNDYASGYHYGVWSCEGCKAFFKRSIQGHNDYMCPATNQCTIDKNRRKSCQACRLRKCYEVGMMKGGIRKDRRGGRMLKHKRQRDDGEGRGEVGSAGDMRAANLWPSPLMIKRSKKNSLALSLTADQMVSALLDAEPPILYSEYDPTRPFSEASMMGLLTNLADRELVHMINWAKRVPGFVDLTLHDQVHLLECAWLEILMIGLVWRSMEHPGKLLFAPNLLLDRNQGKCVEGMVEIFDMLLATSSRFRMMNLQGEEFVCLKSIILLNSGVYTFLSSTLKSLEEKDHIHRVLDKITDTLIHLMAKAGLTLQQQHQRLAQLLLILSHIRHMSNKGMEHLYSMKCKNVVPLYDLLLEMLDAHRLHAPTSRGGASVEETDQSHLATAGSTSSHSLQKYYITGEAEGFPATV
# Androgen receptor (Homo sapiens), sequence (P10275 whole entry, looked up): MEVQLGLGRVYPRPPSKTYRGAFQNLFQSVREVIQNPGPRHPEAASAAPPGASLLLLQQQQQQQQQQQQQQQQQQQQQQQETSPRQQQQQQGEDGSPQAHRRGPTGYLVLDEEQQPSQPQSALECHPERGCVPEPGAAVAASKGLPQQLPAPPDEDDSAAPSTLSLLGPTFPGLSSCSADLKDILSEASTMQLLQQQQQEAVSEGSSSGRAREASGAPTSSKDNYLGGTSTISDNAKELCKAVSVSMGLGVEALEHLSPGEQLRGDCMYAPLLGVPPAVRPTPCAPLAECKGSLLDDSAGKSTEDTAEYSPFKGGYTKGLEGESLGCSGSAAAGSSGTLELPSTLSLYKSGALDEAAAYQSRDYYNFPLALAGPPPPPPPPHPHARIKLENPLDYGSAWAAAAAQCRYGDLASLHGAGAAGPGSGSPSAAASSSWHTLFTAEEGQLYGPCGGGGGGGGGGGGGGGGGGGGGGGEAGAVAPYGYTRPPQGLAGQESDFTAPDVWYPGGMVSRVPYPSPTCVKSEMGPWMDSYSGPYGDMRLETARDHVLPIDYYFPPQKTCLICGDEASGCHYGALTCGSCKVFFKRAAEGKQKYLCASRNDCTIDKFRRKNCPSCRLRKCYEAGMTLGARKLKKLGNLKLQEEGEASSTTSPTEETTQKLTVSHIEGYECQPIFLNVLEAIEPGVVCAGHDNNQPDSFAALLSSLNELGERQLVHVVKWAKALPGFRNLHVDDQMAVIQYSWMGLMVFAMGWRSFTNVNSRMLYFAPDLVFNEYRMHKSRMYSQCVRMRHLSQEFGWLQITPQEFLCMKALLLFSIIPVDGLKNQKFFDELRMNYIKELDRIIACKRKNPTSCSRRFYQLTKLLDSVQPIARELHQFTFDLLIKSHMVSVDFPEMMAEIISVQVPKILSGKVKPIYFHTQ
SMILES,Potency [1],Potency [2],Potency [3],Potency [4],Potency [5],Potency [6],Potency [7],Potency [8],Potency [9],Potency [10],Potency [11],Potency [12],Potency [13],Potency [14],Potency [15],Potency [16],Potency [17],Potency [18],Potency [19]
CC(C)OC(=O)C(O)(c1ccc(Cl)cc1)c1ccc(Cl)cc1,54.9 µM (active),27.5 µM (active),inactive,21.9 µM (active),inactive,inactive,inactive,inactive,inactive,inactive,inactive,inactive,,,,,,,
CC(C)CCCCCOC(=O)c1ccccc1C(=O)OCCCCCC(C)C,inactive,inactive,,inactive,inactive,inactive,inactive,inactive,inactive,inactive,inactive,inactive,inactive,inactive,inactive,inactive,,,
CCCCCCCCCCBr,inactive,inactive,inactive,inactive,inactive,inactive,inactive,inactive,inactive,inactive,inactive,inactive,inactive,inactive,inactive,inactive,inactive,,
C=CCC1=C(C)C(OC(=O)C2C(C=C(C)C)C2(C)C)CC1=O (configuration not stated),51.9 µM (active),,51.9 µM (active),23.2 µM (active),inactive,,,,inactive,inactive,inactive,inactive,,23.2 µM (active),,,inactive,,
COCC(=O)N(c1c(C)cccc1C)[C@H](C)C(=O)OC,inactive,inactive,inactive,inactive,inactive,inactive,inactive,inactive,inactive,inactive,inactive,inactive,inactive,inactive,inactive,inactive,,,
CC(C)C1CCC(Cc2ccc(Cl)cc2)C1(O)Cn1cncn1 (configuration not stated),34.3 µM (active),43.2 µM (active),,12.2 µM (active),inactive,inactive,,48.1 µM (active),inactive,inactive,53.9 µM (active),,34.3 µM (active),13.7 µM (active),inactive,54.4 µM (active),48.1 µM (active),,
Clc1ccc(CCC(Cn2ccnc2)Sc2c(Cl)cccc2Cl)cc1 (configuration not stated),inactive,,,,inactive,inactive,inactive,,inactive,inactive,inactive,inactive,,,inactive,,inactive,inactive,
N#CSCSC#N,43.2 µM (active),39.8 µM (active) and 17.2 µM (active),inactive,12.6 µM (active) and 19.3 µM (active),inactive,70.1 µM (active),62.5 µM (active),,,inactive,12.5 µM (active) and 13.5 µM (active),inactive,56.2 µM (active) and 19.3 µM (active),22.4 µM (active) and 21.7 µM (active),,34.3 µM (active),11.1 µM (active) and 6.79 µM (active),,49.6 µM (active)
COC(=O)N(C(=O)N1COC2(C(=O)OC)Cc3cc(Cl)ccc3C2=N1)c1ccc(OC(F)(F)F)cc1 (configuration not stated),inactive,inactive,inactive,,inactive,inactive,inactive,inactive,inactive,inactive,inactive,inactive,inactive,,inactive,inactive,inactive,,
[CH3][Hg][Cl],7.74 µM (active),12.3 µM (active),inactive,4.89 µM (active),inactive,inactive,21.6 µM (active),inactive,27.2 µM (active),,68.4 µM (active),,10.9 µM (active),6.9 µM (active),,15.5 µM (active),4.84 µM (active),,19.3 µM (active)
CCCCCCCCCCCCCCCC[n+]1ccccc1,34.2 µM (active) [middle of 4 runs],15.5 µM (active) [middle of 4 runs],49 µM (active) [middle of 4 runs],9.52 µM (active) [middle of 4 runs],inactive,,32 µM (active) and 24.3 µM (active) and 26.9 µM (active),,,inactive,50.8 µM (active) and 61.1 µM (active) and 60.3 µM (active),inactive,,45.7 µM (active) and 54.9 µM (active) and 54.2 µM (active),49 µM (active) [middle of 4 runs],49 µM (active) and 48.3 µM (active) and 16.9 µM (active),60.3 µM (active) [middle of 4 runs],,
CCC(C)c1cc(C(C)(C)C)cc(-n2nc3ccccc3n2)c1O (configuration not stated),inactive,inactive,,inactive,inactive,inactive,inactive,,inactive,inactive,inactive,inactive,inactive,inactive,inactive,inactive,inactive,,inactive
Cl/C=C\CCl,inactive,inactive,inactive,inactive,inactive,inactive,inactive,,,inactive,inactive,inactive,inactive,inactive,inactive,inactive,inactive,,
COc1cc(N)c(Cl)cc1C(=O)NC1CN2CCC1CC2 (configuration not stated),inactive,inactive,inactive,inactive,inactive,inactive,inactive,,,inactive,inactive,inactive,inactive,inactive,inactive,inactive,,inactive,
O=C1NCN(c2ccccc2)C12CCN(CC1COc3ccccc3O1)CC2 (configuration not stated),inactive,inactive,inactive,,inactive,,inactive,,inactive,inactive,,,,,inactive,inactive,,,
ClC1=C(Cl)[C@]2(Cl)[C@@H]3[C@@H]4C[C@@H]([C@H]5O[C@@H]45)[C@@H]3[C@@]1(Cl)C2(Cl)Cl,43.6 µM (active),54.9 µM (active),27.5 µM (active),21.9 µM (active),inactive,inactive,,68.6 µM (active),inactive,inactive,,inactive,,38.9 µM (active),49 µM (active),49 µM (active),,inactive,
